# CYP2C9 inhib: human CYP2C9 inhibition. actives 20% (n = 96,000). CYP2C9 Supersomes, luciferin-H conversion, luminescence. inhibition, % at 5 µM. AID 777. P11712;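 active means blocking of liver enzyme CYP2C9 beyond about 50% at 5 µM, limit read from the data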
# CYP2C19 act: activators of human cytochrome P450 2C19 | P33261 | recombinant CYP2C19, luciferin-H EGE luminescence; active compounds read high; 0 = fully inhibited enzyme, 1 = untreated enzyme | activation factor at 5 µM | 96,000 tested, under 10 active;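 active means activation factor of at least 2 at 5 µM in the primary screen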;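 further: 0 = wells with 2.5 mM tranylcypromine and 1 = vehicle-only wells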
# Target sequence (P33261 whole entry, looked up): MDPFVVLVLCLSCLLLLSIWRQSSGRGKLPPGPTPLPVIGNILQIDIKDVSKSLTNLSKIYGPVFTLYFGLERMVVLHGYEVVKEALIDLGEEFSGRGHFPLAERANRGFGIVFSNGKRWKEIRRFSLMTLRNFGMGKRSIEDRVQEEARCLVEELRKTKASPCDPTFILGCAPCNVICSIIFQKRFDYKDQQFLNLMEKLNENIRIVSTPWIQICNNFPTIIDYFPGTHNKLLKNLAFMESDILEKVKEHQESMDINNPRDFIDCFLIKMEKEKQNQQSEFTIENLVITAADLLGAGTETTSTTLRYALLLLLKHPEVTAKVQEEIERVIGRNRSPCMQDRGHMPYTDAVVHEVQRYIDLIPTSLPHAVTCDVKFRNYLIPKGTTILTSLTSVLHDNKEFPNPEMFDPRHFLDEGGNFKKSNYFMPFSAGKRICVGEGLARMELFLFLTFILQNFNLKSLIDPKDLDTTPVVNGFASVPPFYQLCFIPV
# CYP2C19 inh: human CYP2C19 inhibition | actives 21% (n = 96,000) | P33261 | AID 778 | inhibition, % at 5 µM | CYP2C19 Supersomes, luciferin-H EGE luminescence, 30 min;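 active means CYP2C19 inhibition above a set limit at 5 µM in the primary screen, cut at about 50% in these data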;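 further: plate controls were negative control wells for no effect and 2.5 mM tranylcypromine positive control for full effect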
# CYP2C9 act: activators of human CYP2C9; recombinant CYP2C9, luciferin-H conversion, luminescence; active compounds read high; factor 1 = untreated enzyme, 0 = blocked; activation factor at 5 µM; P11712; actives 1.4% (n = 96,000);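 active means activation factor of 2 or more for CYP2C9 at a 5 µM dose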;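 further: 0 = sulfaphenazole-blocked wells and 1 = vehicle-only wells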
# An asterisk follows results filed as active. The list is not random: actives were taken first. Their share in the collection is about 31%.
SMILES,CYP2C9 inhib,CYP2C19 act,CYP2C19 inh,CYP2C9 act
CCOc1cc(C)c(S(=O)(=O)NC2CCCCC2)cc1C,44,0.3,72*,0.6
CCCS(=O)(=O)c1c(S(=O)(=O)CCC)c2c3ccccc3ccn2c1C(N)=O,0,1,2,1
COc1ccc(C(=O)N2CCN=C2c2ccccc2)cc1OC,0,0.5,47,1
Cc1nn(-c2ccccc2)c(C)c1C(=O)Nc1nnc(-c2ccco2)o1,-23,1,-2,1.2
CC(=O)Nc1nc(CC(=O)c2ccccc2)cs1,-11,0.3,65*,1.1
CCSC1=C(C#N)C(c2cccc(Br)c2)CC(=O)N1 (stereo not given),29,0.6,44,0.7
O=C(Nc1ccccc1Cl)c1ccccc1Cl,-36,0.8,19,1.4
CCC(C)(c1ccc(C(=O)OC)s1)c1ccc(C(=O)OC)s1,98*,0,98*,0
CC1CCCC(C)N1CCNC(=O)CCn1nc(-c2ccccc2)ccc1=O (stereo not given),-5,1.2,-16,1
O=C(c1ccccc1)c1ccccc1C(=O)N1CCCC1,10,1,3,0.9
COc1ccc(-c2nc(CS(=O)CC(=O)NC3CCCc4ccccc43)c(C)o2)cc1OC (stereo not given),88*,0.4,56*,0.1
Cc1c(Br)cc(C(=O)NCc2ccco2)c(C)c1C,-168,0.2,77*,2.7*
O=C1CCCc2c1nc(-c1ccco1)n2O,16,0.9,15,0.8
Cc1ccc(-c2n[nH]c(=O)c3ccccc23)cc1N,23,0.3,68*,0.8
Cc1cccc(C)c1OCC(O)CNC(C)(C)C (stereo not given),-15,1,-5,1.1
Cn1c(CNc2ccccc2)cc(=O)n(C)c1=O,2,0.9,9,1
COc1ccccc1CNC(=O)CN(c1ccc(C)cc1)S(=O)(=O)c1c(C)n[nH]c1C,67*,0.3,67*,0.3
O=C(O)C1CC=CCC1C(=O)Nc1cccc(Cl)c1 (stereo not given),-9,1,4,1.1
N#C/C(=C(/O)CSc1ccccc1C(=O)O)c1nc2ccccc2s1,8,1.1,-7,0.9
COCc1nc(-c2cc(OC)c(OC)c(OC)c2)no1,51*,0.5,48,0.5
CCC1CCC/C1=N\NC(=O)c1cc(C)[nH]n1 (stereo not given),9,0.8,20,0.9
O=C1c2ccccc2C(=O)C1Cc1cccc2ccccc12,66*,0.7,31,0.3
C/C=C/c1ccc(OCCCN2C(=O)NC(C)(C)C2=O)c(OC)c1,20,0.7,29,0.8
COc1ccc2nc(NC(=O)C(NS(=O)(=O)c3cccs3)C(C)C)sc2c1 (stereo not given),63*,0.4,55*,0.4
CCCN1CCN(c2nc3c([nH]2)c(=N)ncn3CC(O)CO)CC1 (stereo not given),10,1,1,0.9
SMILES,CYP2C9 inhib,CYP2C19 act,CYP2C19 inh,CYP2C9 act
O=C(Nc1ccc2c(c1)OCCO2)NC1CCCCC1,-9,0.8,21,1.1
CCOC(=O)c1[nH]c(C)c(C(=O)N2CCN(c3cccc(Cl)c3)CC2)c1C,88*,0.3,68*,0.1
Fc1ccccc1Cn1nnc2c(NCc3ccccn3)ncnc21,-179,0.7,31,2.8*
COc1ccc(C2=NOC(C(=O)NCc3ccccc3)C2)cc1 (stereo not given),-36,0.7,34,1.4
CN(C)c1ccc(C(=O)C(O)c2ccc(C(C)(C)C)cc2)cc1 (stereo not given),13,0.6,45,0.9
COc1cccc(-c2noc(C3CCCN(C(=O)Cc4ccccc4)C3)n2)c1 (stereo not given),41,0.7,30,0.6
CC(=O)NC1=NC(=O)C(C)S1 (stereo not given),0,1.1,-7,1
Cc1ccc(CSC2=Nc3ccccc3C3=NC(CC(=O)NCc4ccco4)C(=O)N23)cc1 (stereo not given),79*,0.9,11,0.2
COc1cc(OC)nc(Oc2ccccc2C(=O)Oc2ccccc2Cl)n1,1,0.5,50,1
CC1=C(C(=O)NCc2ccco2)C2(CCC(C)CC2)OC1=O (stereo not given),1,0.9,13,1
COc1ccc(-c2cc3ccccc3n2CC(O)CN2CCN(CCO)CC2)cc1 (stereo not given),10,0.9,12,0.9
CCOC(=O)c1c(NC(=O)Cc2cccs2)sc(C(=O)NC2CCCC2)c1C,29,0.9,9,0.7
COC(=O)Cn1c(CCS(=O)(=O)c2ccc(C)cc2)nc2ccccc21,12,0.3,66*,0.9
CN1CCN(C(=S)NC(=O)/C=C/c2cccc3ccccc23)CC1,-201,0.6,39,3*
CCN(C(=O)Cn1c(=O)n(Cc2ccccc2)c(=O)c2ccccc21)c1cccc(C)c1,86*,1,5,0.1
COc1ccc(S(=O)(=O)Nc2ccc3c(c2)OCCO3)cc1Cl,93*,0,99*,0.1
Cc1ccc(NC(=O)CCn2nc(C)cc2C)c(C)c1,-2,0.5,53*,1
O=c1c2ccccc2c2c(O)nc(-c3ccccc3)n2n1Cc1ccccc1,54*,0.9,10,0.5
O=c1[nH]cnc2scc(C3COc4ccccc4O3)c12 (stereo not given),80*,0.1,88*,0.2
c1csc(Cc2nn3c(-c4n[nH]c5c4CCC5)nnc3s2)c1,15,1,2,0.8
COC(=O)CN(C(=S)Nc1ccccc1)C1CC(=O)N(c2ccc(OC)cc2)C1=O (stereo not given),5,0.6,42,1
CCOP(=O)(OCC)C(NCc1ccccc1)c1ccc(Br)cc1 (stereo not given),14,0.5,54*,0.9
COC(=O)c1ccc(/C=C/C(=O)c2ccc(OC)cc2)cc1,91*,0.5,53*,0.1
CNc1nc(C)c(C#N)c(-c2ccccc2)c1C(C)=O,33,0.5,55*,0.7
CCCn1nc(NC(=O)C2CCCO2)c2cc3cc(C)ccc3nc21 (stereo not given),28,1,2,0.7
COC(=O)C(C)N(C(=O)c1ccc(C(=O)c2ccccc2)cc1)c1c(C)cccc1C (stereo not given),98*,0.1,94*,0
Nc1ncncc1-c1ccc([N+](=O)[O-])cc1,-12,1,-1,1.1
Cc1ccc(C(=O)c2c(NC(=O)c3cccnc3)sc3c2CCCC3)cc1,15,0.8,24,0.8
CCCNS(=O)(=O)c1ccc(OCC(=O)Nc2ccc3c(c2)OCCO3)cc1,70*,0.9,11,0.3
CCOC(=O)Nc1cc(C(=O)OC)ccc1C,20,0.5,46,0.8

# Assay outcomes deposited in PubChem BioAssay by Sanford-Burnham Center for Chemical Genomics.
